This is a sample that favours compounds with a hit; in the whole collection about 17% have one here.
TGFb inhibitor: qHTS for Inhibitors of TGF-b | Potency, µM (top dose mostly 46.1 µM), without a hit: at the top dose activity, negative = inhibition, usual class: inhibitors | 410,000 tested, 1.2% active | AID 588855, 2011 | HepG2 CAGA-GFP TGF-b/SMAD3 reporter, GFP fluorescence, 18 h; TGF-beta stimulated, 500 pg/mL final; also: % is scaled to controls: 0 for no effect and ±100 for the full control effect; nearly all actives have a fitted effect of over 65% in size
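HEPG2 CAGA-GFP, 1000 cells/well; 2 h settle, 37 C; cpd via pin tool; TGF-b 500 pg/mL final; 18 h, 37 C; GFP imaging ex488/em500-530; %Activity normalised to -TGF-b and +DMSO controls; CRC fit, curve class.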
ATXN2 expr inh: Primary qHTS for Inhibitors of ATXN expression; HEK-293 ATXN2-luciferase reporter, luminescence, 24 h; Potency, µM (titrated, usually from 57 µM), for the others: top-dose activity change, negative = inhibition, most hits filed as inhibitors; 360,000 tested, 0.72% active; also: % is scaled to controls: 0 for no effect and ±100 for the full control effect; nearly all actives have a fitted effect of over 55% in size
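ATXN2-luciferase reporter cells (luciferase flanked by upstream and downstream ATXN2 gene portions) were treated 24 h at 37 °C with compounds at up to 57 uM. SteadyGlo luminescence gave expression; GF-AFC fluorescence gave viability.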
HepG2 tox: qHTS for Inhibitors of TGF-b: Cytotox Counterscreen; HepG2 CAGA-GFP viability, ATP luminescence, 18 h; Potency, µM (series often up to 46.1 µM), without a hit: at the top dose activity change, negative = cytotoxicity, usual class: cytotoxic; 410,000 tested, 0.76% active
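HepG2 CAGA-GFP cells (1000/well, DMEM with 1% FBS) received compound, then TGF-beta at 500 pg/mL final, and were incubated 18 hours at 37 degrees C. Viability was read by CellTiter-Glo luminescence. Media-only wells were set as complete cell-killing and DMSO as no toxicity.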
DT40 TDP1 CPT: qHTS for Inhibitors of human tyrosyl-DNA phosphodiesterase 1 (TDP1): qHTS in cells in presence of CPT; chicken DT40 Tdp1-/-;hTDP1 cells + 20 nM CPT, ATP luminescence, 48 h; Potency, µM (titrated, usually from 46.2 µM), inactives show at the highest dose activity change, negative = growth inhibition, hits mostly inhibitors; 420,000 tested, 12% active; also: % is scaled to controls: 0 for no effect and ±100 for the full control effect; nearly all actives have a fitted effect of over 55% in size
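Chicken DT40 Tdp1-/- cells stably complemented with human TDP1 were seeded at 400 cells/well in medium containing 20 nM camptothecin, exposed to pin-transferred compounds, and grown at 37 °C for at least 48 hr. Viability was read as ATP luminescence.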
ATXN viability: Viability Counterscreen for Primary qHTS for Inhibitors of ATXN expression; S2 cells (HEK-293 line with an ATXN2-luciferase reporter) viability, CellTiter-Fluor protease fluorescence, 24 h; Potency, µM (titrated, usually from 56.7 µM), most hits filed as cytotoxic; 400,000 tested, 0.49% active; AID 651635, 2014; also: nearly all actives have a fitted effect of over 40% in size
DT40 TDP1 no CPT: qHTS for Inhibitors of human tyrosyl-DNA phosphodiesterase 1 (TDP1): qHTS in cells in absence of CPT; DT40 Tdp1-/- hTDP1 cells, no CPT, ATP luminescence, 48 h; Potency, µM (highest dose often 46.2 µM), inactives show at the highest dose activity change, negative = growth inhibition, actives largely listed as inhibitors; 420,000 tested, 15% active; also: % is scaled to controls: 0 for no effect and ±100 for the full control effect; nearly all actives have a fitted effect of over 55% in size
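Seeded 400 DT40-hTDP1 cells/well (vehicle DMSO, no 20 nM CPT); pinned compounds; ≥48 hr at 37 °C; CellTiter-Glo luminescence as viability measure.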
Starred values were filed as active, the others as inactive; i = inactive; ? = inconclusive; / = no result shown. Calls follow the shape of the dose curve; as a rule, active = well fitted curve in the direction sought with a large enough effect; inconclusive = small, poorly fitted or top-dose-only effect, or another doubt; inactive = no such curve, though single readings can be large; an effect the other way counts as inactive or inconclusive. Potency is read from the fitted curve at half-maximal effect.

SMILES | TGFb inhibitor | ATXN2 expr inh | HepG2 tox | DT40 TDP1 CPT | ATXN viability | DT40 TDP1 no CPT
CCc1ccc(NC(=O)c2ccc3c(c2)N(Cc2ccc(C)cc2)CCS3)cc1 | -2.1% | 35.1% | -13.1% | 14.6µM* | i | ?
CCCn1c(NCc2ccccc2NS(=O)(=O)c2ccc(C)cc2)nc2ccccc21 | 0.0% | -33.8% | -9.8% | ? | i | 16.4µM*
CCC1(c2ccc(F)cc2)NC(=O)N(CC(=O)NCc2ccc(F)cc2)C1=O (stereo not given) | -9.9% | -2.7% | 7.5% | -20.7% | i | 14.7%
COc1ccc2cc(CN(Cc3ccco3)C(=S)NCC3CCCO3)c(=O)[nH]c2c1 (stereo not given) | 4.5% | -17.7% | 3.7% | ? | i | ?
CC(C)(C)C(=O)c1c(N)[nH]c(C(=O)c2ccccc2)c1-c1ccccc1Br | / | -13.9% | / | 25.9µM* | i | 16.4µM*
COC(=O)c1cn(-c2nc3ccccc3s2)nn1 | / | 1.1% | / | ? | i | 16.4µM*
COC(=O)c1c(C)cc(C)c2c1CC(C)(C)C2=O | 0.0% | -28.8% | 19.9% | 3.8% | i | -1.5%
N#C/C(=C/c1ccc(Oc2ccc([N+](=O)[O-])cn2)cc1)C(=O)N1CCOCC1 | -9.3% | -6.5% | -2.7% | ? | i | -27.3%
CCc1ccc(CN2CCC(n3nccc3NC(=O)c3ccccc3Cl)CC2)cc1 | ? | -18.6% | -26.1% | 23.1µM* | i | ?
Cc1cc(Nc2cc(Cl)cc(Cl)c2)nc(N)n1 | -18.3% | / | -20.3% | ? | ? | 10.3µM*
CC(C)C(=O)N1CCC1(C)C(=O)Nc1ccccc1OC(F)F (stereo not given) | 4.8% | 9.6% | -2.3% | ? | i | -0.9%
Cc1cccc(C)c1NC(=S)N1CCCN(Cc2ccc(F)cc2)C1 | -11.6% | -14.6% | -1.6% | 0.4% | i | ?
Cc1ccc(CCNC(=O)c2cc3c(-c4ccccc4F)nn(C)c3s2)cc1 | -8.9% | -0.4% | -20.2% | -25.4% | i | ?
CCOc1ccccc1NC(=O)C1CCCN(c2ncnc3onc(-c4ccc(F)cc4)c23)C1 (stereo not given) | -1.9% | 6.6% | 0.2% | 20.6µM* | i | 23.1µM*
Cc1ccc(CCNC(=O)c2ccc3c(=O)n(-c4ccccc4)c(=O)[nH]c3c2)cc1 | -17.1% | -4.2% | 4.1% | -0.5% | ? | -13.8%
O=C(/C=C/c1ccc([N+](=O)[O-])cc1)Nc1cccc(S(=O)(=O)NC2=NCCCCC2)c1 | ? | -11.8% | -1.3% | 14.6µM* | ? | 14.6µM*
CCC(CC)C(=O)Nc1ccc2nc(SCC(=O)N3CCc4ccccc43)sc2c1 | 5.0% | -12.4% | -8.8% | 4.61µM* | i | 5.17µM*
O=C(CCN1C(=O)/C(=C\c2ccccc2)SC1=S)NCCCN1CCOCC1 | -8.5% | / | -15.6% | ? | ? | ?
COc1cc(C#Cc2c(-c3cncn3C)n(C)c3ccc(-c4ccc(OC)nc4)cc23)cc(OC)c1 | ? | 28.2µM* | -30.1% | 16.4µM* | ? | ?
COC(=O)c1ccc(-c2cccc3c2OC(CNC(=O)/C=C/c2ccc(OC)c(OC)c2)C3)nc1 (stereo not given) | / | / | / | ? | ? | -20.2%
O=[N+]([O-])c1nn(-c2ccc(Cl)cc2)n(O)c1=NCc1ccccc1 | 12.4% | / | 8.9% | 10.3µM* | i | ?
COc1cc(=O)n2c(c1C(=O)NCc1ccco1)CCN(Cc1cc3ccccc3[nH]1)CC2 | / | / | / | -3.1% | i | -5.4%
COc1ccc(-c2csc(C(C)(O)c3ccc(F)c(F)c3)n2)cc1 (stereo not given) | ? | -10.3% | -31.7% | ? | i | ?
CCCN(CCC)CCCNC(=O)C1CCN(c2nc3ccc(CC)cc3s2)CC1 | ? | / | -50.6% | 5.8µM* | / | 5.17µM*
Cc1ccc(-n2c(=O)[nH]c3c(C(N)=O)nc(-c4ccc(C)o4)nc32)cc1 | ? | -4.2% | -87.4% | 9.2µM* | i | 13µM*
SMILES | TGFb inhibitor | ATXN2 expr inh | HepG2 tox | DT40 TDP1 CPT | ATXN viability | DT40 TDP1 no CPT
COc1ccc(CNc2nc(S(=O)(=O)c3ccccc3)c(Cl)s2)cc1OC | ? | ? | -24.7% | ? | i | ?
C=CCNc1nc2cc(-c3ccc(C(=O)N4CCOCC4)cc3)sc2c(=O)n1C | 48.5% | 13.4% | -5.7% | 16.4µM* | i | ?
C=CCn1c2ccccc2c2nnc(SCCCn3c(=O)[nH]c4ccccc43)nc21 | -27.4% | ? | -29.5% | ? | / | 13µM*
O=C(NNS(=O)(=O)c1ccc(Br)cc1)c1csnn1 | -8.2% | 1.9% | 3.5% | 0.4% | i | -20.3%
COc1ccccc1C(c1c(O)cc(C)n(Cc2ccco2)c1=O)N1CCCCC1 (stereo not given) | -0.1% | / | -8.9% | -20.8% | / | 3.1%
COc1ccc2c(c1)[C@@H]1[C@H](CO2)[C@H](c2ccccc2)[C@]2(C)C(=O)Nc3ccc(C)cc3C(=O)N12 | ? | ? | -12.9% | 18.4µM* | ? | ?
O=C(NCCN1CCOCC1)/C(=C\c1ccccc1F)NC(=O)c1ccccc1 | -3.2% | 0.2% | 3.1% | 0.0% | i | 21.0%
COc1ccc(-c2nc3ccccc3[nH]2)cc1 | 8.1% | 0.3% | 7.94µM* | 10.3µM* | i | 13µM*
Cc1noc(C)c1COc1ccc(C(=O)N2CCN(c3ccccc3O)CC2)cc1 | 1.8% | / | -19.9% | ? | i | 16.4µM*
